# A selection: hits, their analogues and other compounds. The true share with any hit is near 4%.
# RecA intein inh – Mtb RecA intein splicing inhibition; inhibition, % (no concentration beside the values); cell-free RecA intein splicing, fluorescence; P9WHJ3; 290,000 compounds, 0.75% hits; in the data active means inhibition above about 30%;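 further: 0% = vehicle wells and 100% = reference inhibitor control wells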
# Mtb bLac sens – beta-lactam sensitization of Mtb H37Rv | inhibition, % at 25 µM | 330,000 compounds, 0.27% hits | AID 434955 | M. tuberculosis H37Rv growth with meropenem, percent inhibition; call rule not given here;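 further: growth measured after seven days incubation then overnight dye step; 0% = bacteria only wells and 100% = bacteria with antibiotic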
# GDH-TPI counter-1 – inhibits GDH-TPI coupling enzymes, artifact for Mtb FBA screen. GDH-TPI coupled enzyme counterscreen, NADH absorbance. inhibition, % at 4.8 µM. AID 588335. 360,000 compounds, 1.2% hits; in the data active means inhibition above about 30%;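 further: 0% = DMSO wells and 100% = wells lacking the enzyme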
# Rv3671c inh – Rv3671c (M. tuberculosis) protease inhibition; P9WHR9; inhibition, % at 5.96 µM; 320,000 compounds, 0.048% hits; AID 2606; in the data active means inhibition above about 38%;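 further: extracellular domain of Rv3671c used as enzyme; 0% = enzyme with DMSO and 100% = no enzyme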
# Target sequence (P9WHR9 whole entry, looked up, the tested form may be a part): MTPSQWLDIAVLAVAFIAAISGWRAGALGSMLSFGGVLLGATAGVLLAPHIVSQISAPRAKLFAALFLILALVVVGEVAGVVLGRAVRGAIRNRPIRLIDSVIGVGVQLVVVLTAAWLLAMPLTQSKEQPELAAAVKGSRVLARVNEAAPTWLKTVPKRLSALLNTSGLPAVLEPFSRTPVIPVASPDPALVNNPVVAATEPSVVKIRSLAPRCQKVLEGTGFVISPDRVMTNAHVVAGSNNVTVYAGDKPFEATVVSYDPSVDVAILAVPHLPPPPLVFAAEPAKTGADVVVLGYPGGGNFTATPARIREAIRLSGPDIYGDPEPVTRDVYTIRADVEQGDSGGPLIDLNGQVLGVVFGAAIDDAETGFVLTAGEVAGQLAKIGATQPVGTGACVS
# FBA Mtb inh – inhibitors of M. tuberculosis fructose-bisphosphate aldolase | 360,000 compounds, 2.3% hits | purified M. tuberculosis FBA, fluorescence read-out | inhibition, % at 1 µM | P9WQA3;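 further: 0% = vehicle and 100% = reference inhibitor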
# Mtb UGM inh – inhibitors of M. tuberculosis UDP-galactopyranose mutase; purified UGM, fluorescence polarization probe displacement; AID 504406; inhibition, % at 10 µM; P9WIQ1; 320,000 compounds, 0.06% hits; in the data active means inhibition above about 10%, passing the limit was not always enough
# Mtb FBA confirm – Mtb FBA inhibition, confirmed. inhibition, % at 1 µM. purified M. tuberculosis FBA, fluorescence read-out. shares compounds with FBA Mtb inh. 5,600 compounds, 78% hits;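 further: 0% = vehicle wells and 100% = reference inhibitor wells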
# GDH-TPI counter-2 – GDH-TPI inhibition counter-screen for FBA inhibitors; GDH-TPI coupled enzyme counterscreen, fluorescence; 5,600 compounds, 81% hits; inhibition, % at 1 µM; shares compounds with FBA Mtb inh; in the data active means inhibition above about 10%
# * hit, by the source's call; · = not tested or not shown; + = active, no number. Unless noted, no stated cut-off is given here; in the data, active means inhibition above about 27%; inactive means the rest.
SMILES,RecA intein inh,Mtb bLac sens,GDH-TPI counter-1,Rv3671c inh,FBA Mtb inh,Mtb UGM inh,Mtb FBA confirm,GDH-TPI counter-2
Cc1cccc(NC(=O)CCCCC(=O)Nc2cccc(C)c2)c1,3,3,2,-5,3,0,·,·
O=C(O)COc1ccc(/C=N/n2c(COc3ccccc3)nc3ccccc3c2=O)cc1,-5,6,-1,1,-2,2,·,·
COC(=O)c1ccc2nc(-c3ccc(S(C)(=O)=O)cc3)cn2c1,-4,7,-6,1,36*,-3,141*,142*
CN1C(=O)[C@H]2[C@@H](C3CC3)N3C(=O)CN(CCO)C(=O)[C@@]3(Cc3ccccc3)[C@H]2C1=O,0,2,11,4,-1,0,·,·
Cc1ccc(-n2nc(C)c3c2NC2=C(C(=O)CC(C)(C)C2)C3c2ccccc2OCC(=O)O)cc1 (centres undefined),2,1,4,2,37*,1,194*,129*
NC(=O)c1nsc(C(=O)N(c2cccc(F)c2)C(C(=O)NCC2CCCO2)c2cccs2)c1N (centres undefined),-3,3,7,-1,34*,0,86*,76*
Cc1cc(=O)oc2cc(OCC(=O)NCCN3CCOCC3)ccc12,-4,-10,2,3,13,-1,·,·
CCOC(=O)c1c(-c2ccccc2)[nH]c2ccc(O)cc12,3,3,19,3,40*,2,55*,49*
CC(C)n1ncc2c(C(=O)NCC(=O)Nc3ccccc3Br)cc(C3CC3)nc21,·,14,5,-7,30*,0,-2,0
COc1ccc(NC(=O)CCN2CCOCC2)c(OC)c1,-1,1,-4,1,-1,0,·,·
C[C@H]1Cn2cnc(C(=O)NCc3ccc(CNC(=O)OC(C)(C)C)cc3)c2C(=O)N1,·,·,-6,·,-1,·,·,·
CC[C@]12c3[nH]c4cc(-c5ccco5)ccc4c3CCN1C(=O)[C@@H](CC(=O)NC/C=C(\C)CCC=C(C)C)C[C@@H]2C(=O)N1CCN(C(=O)C2CC2)CC1,·,·,4,·,11,·,·,·
Cc1ccc2oc(=O)c3cc(C(=O)NCCCN4CCN(C)CC4)sc3c2c1,-2,1,22,0,14,-1,·,·
CC(=O)c1cccc(NC(=O)c2cc(-c3cccs3)on2)c1,3,-2,14,-8,3,4,·,·
CC(C)N1CCN(Cc2cc(F)ccc2-n2cccn2)CC1CCO (centres undefined),-7,3,-4,-5,37*,1,106*,82*
CCC1CCCCN1C(=O)c1cc(S(=O)(=O)N2CCOCC2)ccc1C (centres undefined),·,5,7,-3,1,2,·,·
C[C@]12c3[nH]c4cc(-c5ccco5)ccc4c3CCN1C(=O)[C@@H](CC(=O)NCCc1ccccn1)C[C@@H]2C(=O)N1CCCCC1,·,·,17,·,43*,·,68*,47*
COc1c2ccoc2nc2c(OC)c(O)ccc12,-6,3,9,12,6,0,·,·
CC(C)CCOCC(=O)Oc1ccccc1C(=O)O,-1,-4,-3,3,34*,-2,-5,-4
COc1ccc(-c2nc(CN3CCN(c4cc(C)nc(C)c4)CC3)c(C)o2)c2ccccc12,4,97,2,-1,67*,0,45*,43*
COc1ccc(/C(N)=N/OC(=O)c2cccc([N+](=O)[O-])c2C)cc1OC,-4,-16,-2,-9,2,-1,·,·
COc1cc(C#Cc2c(-c3cncn3C)n(C)c3ccc(-c4ccc(OC)nc4)cc23)cc(OC)c1,·,99,14,-4,8,-3,·,·
CC(C)CC(=O)Nc1cccc(-c2nc3ncccc3o2)c1,0,-10,-4,-2,32*,-1,0,-3
Cc1ccn2cc(-c3cccc(S(=O)(=O)N4CCCCC4)c3)nc2c1,2,5,-2,-6,4,2,·,·
CN1C(=O)[C@H]2[C@@H](C3CC3)N3C(=O)CN(Cc4ccccn4)C(=O)[C@@]3(Cc3ccccc3)[C@H]2C1=O,0,-11,-2,-2,68*,0,70*,57*
SMILES,RecA intein inh,Mtb bLac sens,GDH-TPI counter-1,Rv3671c inh,FBA Mtb inh,Mtb UGM inh,Mtb FBA confirm,GDH-TPI counter-2
CCCCN(CC)CCCNC(=O)c1cc2c(=O)[nH]c3ccccc3c2s1,-2,-4,26,-4,72*,3,170*,153*
CC1=NCCc2c1[nH]c1ccccc21,-11,-13,12,-3,20,2,·,·
Nc1c(N(Cc2ccccc2)C(=O)COc2ccc(F)cc2Cl)c(=O)[nH]c(=O)n1Cc1ccccc1,·,-1,5,0,6,2,·,·
OCc1ccccc1-c1nc(NCC2CC2)nc2ccsc12,·,·,10,·,72*,·,63*,55*
CC(=O)N1CCN(c2nc(CC(C)C)c3c(c2C#N)CCC3)CC1,2,40,17,0,38*,3,48*,35*
CCOC(=O)C1CCCN(C(=O)CCC(=O)Nc2ccc3nc(N4CCOCC4)cc(C)c3c2)C1 (centres undefined),-4,-2,12,-14,67*,1,89*,69*
COc1ccc(/C=C2/C(=O)C(C)(C(C)C)CCC2C)cc1 (centres undefined),1,8,0,-2,-1,1,·,·
CCc1nc2ccc(C(=O)Nc3cc(-c4ccccc4)ccc3OC)cn2c1N(C)C(=O)c1cccc(OC)c1,·,·,0,·,-5,·,·,·
COc1ccc(-c2csc(NC(=O)CCN3C(=O)C4CC=CCC4C3=O)n2)cc1OC (centres undefined),0,-3,8,-6,-2,1,·,·
COc1ccccc1-c1nc(C#N)c(N2CCc3ccccc3C2)o1,-2,22,14,5,106*,-3,-5,-5
CC(C)Cc1nc(N2CCN(C(=O)c3ccccc3)CC2)c(C#N)c2c1CCC2,26,23,-16,8,12,-1,·,·
Fc1cccc(Cc2c(-c3ccco3)nc3c4ccccc4ccn23)c1,·,·,·,·,27*,·,68*,46*
c1ccc(Nc2ccc(-n3ccnc3)nn2)cc1,3,-4,5,5,69*,0,127*,140*
CC(Oc1ccc2c(-c3ccccc3)cc(=O)oc2c1)C(=O)NCCCn1ccnc1 (centres undefined),·,-4,20,-4,6,-2,·,·
CC12CCC(C(=O)N(NC(=O)c3cc(Cl)ccc3O)C1=O)C2(C)C (centres undefined),-2,-13,6,11,44*,-2,0,-7
O=C(NCc1ccco1)C1CCCN1C(=O)Nc1ccc(Br)cc1 (centres undefined),-1,·,7,·,0,·,·,·
CCCCNC(=O)CCC(=O)Nc1ccc2nc(N3CCOCC3)cc(C)c2c1,2,-1,3,-1,62*,2,4,-7
CCCC#Cc1ccc2c(c1)O[C@H](CN(C)C(=O)CC1CC1)[C@H](C)CN([C@@H](C)CO)S2(=O)=O,·,·,10,·,1,·,·,·
Cc1ccc(CNS(=O)(=O)c2ccc(CN3C(=O)c4cccnc4C3=O)s2)o1,-2,10,-4,0,-4,0,·,·

# Bioassay records as filed in PubChem BioAssay.
